Compound activity as filed in PubChem BioAssay.
TWEAK Fn14 block: inhibitors of TWEAK-Fn14 signaling, primary screen, luciferase reporter cells, uHTS. TWEAK-stimulated Fn14 reporter cells, luciferase luminescence, 8 h. inhibition, % at 10 µM. 2% of 360,000 active. AID 1159606, 2016; in the data active means inhibition above about 50%
KKLEB tox: cytotoxicity in KKLEB CF airway cells, primary screen, cytotoxicity control for CF NF-kB inhibitor project, cell-based, uHTS, fluorescence assay plates. activity change (cytotoxicity), % at 5 µM. KKLEB CF airway cells viability, ATPlite luminescence, overnight; stronger effect = lower value; cells stimulated with P. aeruginosa culture filtrate. 0.36% of 360,000 active;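 active means corrected activity change at or below -50% at 5 µM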
CF NFkB inh: inhibitors of PAF-induced NF-kB signaling, primary screen, cell-based, GFP fluorescence, uHTS; 0.86% of 360,000 active; KKLEB NF-kB-GFP reporter, GFP fluorescence overnight; inhibition, % at 5 µM;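 active means at least 50% inhibition at 5 µM, scaled per plate between neutral and stimulator controls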;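 further: PAF is a Pseudomonas aeruginosa culture filtrate used as stimulus; plate controls were PAF-stimulated DMSO wells for no effect and unstimulated DMSO wells for full effect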
TROY NFkB inh: inhibitors of TROY-driven NF-kB signaling, primary screen, Q293 LMP1-TROYcd cells, NF-kB luciferase, uHTS; Q293 LMP1-TROYcd NF-kB luciferase reporter, 4 h; inhibition, % at 10 µM; 0.98% of 360,000 active; AID 1347056, 2019;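 active means compounds whose plate-normalised and pattern-corrected inhibition of the luciferase reporter signal at the single screening dose is 50% or more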
Peg3 prom inh: Peg3 promoter-driven luciferase inhibitors, primary screen, cell-based, HeLa, luciferase luminescence | HeLa PEG-Prom luciferase reporter, overnight | inhibition, % at 20 µM | 1.7% of 360,000 active | AID 588405, 2011;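 active means inhibition of at least 50% at 20 µM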
HIF-2a block: HIF-2a reporter inhibitors, primary screen, luminescence, 786-0 RCC cells; inhibition, % at 18.8 µM; 786-0 RCC cells HIF-2a reporter, luciferase luminescence, overnight; 0.72% of 360,000 active;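 active means inhibition of the luminescence signal of 40% or more relative to plate controls, in a single-dose primary screen at 18.75 µM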
Mdm2-MdmX confirm: retested Mdm2-MdmX interaction blockers, confirmation, cell-based, luminescence, single concentration, set 2. shares compounds with HIF-2a block. SaOS-2 split-luciferase Mdm2/MdmX complementation. inhibition, % at 8 µM. 99% of 740 active. AID 504601, 2011;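 active means mean inhibition of the luminescence signal across two replicates at or above 26 percent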
Target sequence (O15151 whole entry, looked up): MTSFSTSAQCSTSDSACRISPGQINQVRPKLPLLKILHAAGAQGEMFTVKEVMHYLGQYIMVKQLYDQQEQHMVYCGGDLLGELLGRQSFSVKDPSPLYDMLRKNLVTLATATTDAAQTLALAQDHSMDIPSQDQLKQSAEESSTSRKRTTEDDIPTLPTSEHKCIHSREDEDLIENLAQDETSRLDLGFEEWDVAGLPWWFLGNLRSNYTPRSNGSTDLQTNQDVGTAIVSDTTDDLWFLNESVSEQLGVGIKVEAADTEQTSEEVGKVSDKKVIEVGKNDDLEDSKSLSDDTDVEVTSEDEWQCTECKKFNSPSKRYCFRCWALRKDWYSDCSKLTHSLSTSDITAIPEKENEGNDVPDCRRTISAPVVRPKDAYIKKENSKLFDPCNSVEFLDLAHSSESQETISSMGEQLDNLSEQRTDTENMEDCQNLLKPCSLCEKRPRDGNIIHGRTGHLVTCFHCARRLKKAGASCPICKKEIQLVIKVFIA
Target sequence (Q00987 whole entry, looked up): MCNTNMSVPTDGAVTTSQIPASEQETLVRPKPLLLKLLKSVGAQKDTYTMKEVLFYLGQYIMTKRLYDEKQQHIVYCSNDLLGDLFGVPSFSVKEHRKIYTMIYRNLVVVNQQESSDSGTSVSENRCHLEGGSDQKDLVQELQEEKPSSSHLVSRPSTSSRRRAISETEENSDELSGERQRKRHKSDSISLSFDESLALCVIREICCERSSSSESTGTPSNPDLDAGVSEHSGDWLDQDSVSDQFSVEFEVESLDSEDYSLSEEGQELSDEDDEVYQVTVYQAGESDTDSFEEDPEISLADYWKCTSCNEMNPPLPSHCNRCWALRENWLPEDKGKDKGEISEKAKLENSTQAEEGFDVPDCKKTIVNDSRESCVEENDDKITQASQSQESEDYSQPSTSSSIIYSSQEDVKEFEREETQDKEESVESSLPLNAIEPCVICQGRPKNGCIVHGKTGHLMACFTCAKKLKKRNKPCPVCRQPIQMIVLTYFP
HIF-2a conf: HIF-2a reporter inhibitor retest, confirmation, luminescence, 786-0 RCC cells. shares compounds with HIF-2a block. inhibition, % at 18.8 µM. HIF-2a luciferase reporter luminescence, overnight. 56% of 1,800 active;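 active means mean inhibition across four replicates of at least 40 percent at the single tested concentration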
HIF-1a cs: HIF-1a luciferase reporter signal reduction – MiaPaCa-2 cells, single concentration, counter-screen for HIF-2a inhibitor project, confirmation | MiaPaCa-2 HIF-1a luciferase reporter, desferoxamine, overnight | shares compounds with HIF-2a block | 72% of 1,800 active | inhibition, % at 18.8 µM;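 active means mean inhibition of the reporter signal across four replicates at the single tested dose of 50% or more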
An asterisk follows results filed as active; / = no result given; ! = a repeat was not active. A selection: hits, their analogues and other compounds. The true share with any hit is near 4%.

SMILES | TWEAK Fn14 block | KKLEB tox | CF NFkB inh | TROY NFkB inh | Peg3 prom inh | HIF-2a block | Mdm2-MdmX confirm | HIF-2a conf | HIF-1a cs
Cc1ccc(C(=O)C(C(=O)/C=C/c2ccccc2)=C2SCCCS2)cc1 | 45.8 | -7.3 | -3.1 | -1.5 | 109.5* | 92.9* | 103.2* | 86.3* | 102.9*
Cc1cccc(NC(=S)N2CCC(C(N)=O)(N3CCCCC3)CC2)c1C | -5.8 | 4.2 | 9.0 | 10.5 | 2.2 | 14.6 | / | / | /
COc1ccc(C(=O)/C(=C\c2ccco2)N2C=CC=CC2=C(C#N)C#N)cc1 | 10.8 | -87.1* | 93.7* | -8.8 | 104.5* | 96.0* | 100.2* | / | /
C=CCOc1ccc(CNc2ccc3[nH]c(=O)[nH]c3c2)cc1OCC | 11.5 | -13.6 | -23.1 | 11.3 | 19.9 | 8.3 | / | / | /
CC(C)=NOc1cc(NC(=O)CCl)cc([N+](=O)[O-])c1 | 22.9 | -57.0* | 78.6* | -15.9 | 110.3* | 43.9* | 103.2* | 66.3* | 106.5*
O=C(Nc1ccc(OC(F)(F)F)cc1)N1CCc2nc(NCc3cccc(Oc4ccccc4)c3)ncc2C1 | 35.5 | -0.9 | -6.5 | 32.5 | 44.2 | -5.5 | / | / | /
O=C(CCl)N(c1ccccc1)C1CCS(=O)(=O)C1 (stereo not drawn) | 52.9* | -2.2 | 9.1 | 4.7 | 103.0* | 30.7 | 103.2* | / | /
CC(C)(C)c1ccc(C(=O)NCCCN2CCN(CCCNC(=O)c3ccc(C(C)(C)C)cc3)CC2)cc1 | -21.9 | -71.0* | 20.8 | 28.4 | 109.4* | 73.1* | 102.2* | / | /
CS/C(=N\S(=O)(=O)c1ccccc1)c1ccccc1 | -0.8 | -0.2 | 10.9 | 0.1 | -0.7 | 13.1 | / | / | /
COCCn1c(C)cc(C(=O)CSc2ccc(NC(C)=O)cc2)c1C | -1.6 | -0.2 | 4.2 | -10.6 | -168.8 | 11.2 | / | / | /
CN(C)C(=O)/C(C#N)=C\c1cc(Br)c(Sc2ccc(Cl)cc2)o1 | 88.0* | -22.4 | 30.6 | 31.0 | 78.4* | 56.7* | / | 15.3 | 103.2*
O=C(C1=C[C@H](c2csc3ccccc23)C[C@H](OCCCCO)O1)N1CCN(Cc2ccccc2)CC1 | 1.0 | -8.7 | 6.9 | -20.6 | 24.1 | 10.8 | / | / | /
Cc1ccc(NC(=O)CN(C)C(=O)c2ccc(C(F)(F)F)cc2)cc1 | -13.5 | 4.4 | -6.2 | -3.0 | -18.6 | -33.9 | / | / | /
O=C(O)COc1ccc(-c2nccc(-c3ccccn3)n2)cc1 | 61.3* | -2.5 | -2.7 | 20.9 | -39.6 | 86.8* | / | 89.6* | 59.5*
Cc1ccc(NC(=O)CCc2ccc(S(=O)(=O)N3CCOCC3)cc2)c(C)c1 | 17.2 | -0.2 | 2.5 | 15.6 | 2.3 | 7.2 | / | / | /
O=C(CCl)Nc1cc(SCC(O)CO)cc([N+](=O)[O-])c1 (stereo not drawn) | 10.1 | -93.3* | 95.8* | -3.8 | 105.7* | 86.0* | / | 87.7* | 106.9*
COc1ccc(CNC(=O)CN(Cc2ccc(F)cc2)C(=O)CCC(=O)Nc2nccs2)cc1 | 33.6 | 12.0 | 21.2 | -24.0 | 26.7 | 10.0 | / | / | /
CCOC(=O)c1cc(-c2csc(Nc3c(C)cc(C)cc3C)n2)on1 | -19.8 | -5.2 | 15.9 | -7.4 | 13.2 | 57.5* | / | 19.1 | 15.8
COc1ccc(S(=O)CC(=O)Nc2ccccc2Cl)cc1 (stereo not drawn) | -12.5 | 2.0 | 15.6 | -9.7 | -7.2 | -1.6 | / | / | /
CCN1CCN(Cc2ccc(NC(=O)c3ccc(C)c(NC(=O)c4c[nH]c5cc(C(F)(F)F)ccc5c4=O)c3)cc2C(F)(F)F)CC1 | -48.8 | -83.1* | 94.5* | -2.7 | 102.8* | 67.4*! | 102.0* | 11.1 | 100.9*
O=C(/C=C/c1cccc([N+](=O)[O-])c1)Nc1ccc(NC(=O)c2cccs2)cc1 | -3.2 | 2.2 | -11.8 | 34.1 | 23.2 | 13.4 | / | / | /
COC(=O)c1ccccc1NC(=O)CCS(=O)(=O)c1ccc(Br)cc1 | -0.9 | 2.0 | -2.8 | -0.4 | -4.6 | 20.9 | / | / | /
O=C(Nc1cccc(O)c1)c1c(O)c2ccccc2[nH]c1=O | -2.5 | -1.3 | -17.4 | -67.9 | -267.3 | -212.9 | / | / | /
CCOCCCNC(=S)N1CCC(C(=O)c2ccc(C)cc2)CC1 | -2.8 | 5.1 | -24.8 | -8.7 | 8.8 | 11.5 | / | / | /
CCCCCc1ccc(OCCCC[n+]2ccccc2)c(CCCCC)c1 | 50.1* | -28.0 | 48.8 | 36.6 | 94.8* | 86.3* | / | 30.0 | 102.8*
SMILES | TWEAK Fn14 block | KKLEB tox | CF NFkB inh | TROY NFkB inh | Peg3 prom inh | HIF-2a block | Mdm2-MdmX confirm | HIF-2a conf | HIF-1a cs
Cc1ccc2nc(Cl)c(C3CC(c4ccco4)=NN3S(C)(=O)=O)cc2c1 (stereo not drawn) | -39.6 | 0.6 | 0.2 | -38.8 | -28.8 | -77.2 | / | / | /
COc1ccccc1-c1cc2nc(C)c(CCC(=O)NCc3ccco3)c(C)n2n1 | 47.3 | 4.7 | 12.5 | 12.3 | -2.1 | 48.5* | / | 55.3* | 41.1
Cn1nnnc1Sc1ncnc2scc(-c3ccc(-c4ccccc4)cc3)c12 | 78.3* | -63.0* | 87.6* | 4.0 | 101.4* | 45.9* | / | -26.4 | 100.8*
COc1ccc(NS(=O)(=O)c2cccc(C(=O)N/N=C/c3c(F)c(F)c(F)c(F)c3F)c2)cc1 | -6.7 | -30.3 | 8.2 | 18.3 | 94.7* | 50.8* | / | 36.0 | 80.2*
CN(C)c1ccc(C(=O)N/N=C/c2cc(Br)cc(Br)c2O)cc1 | 11.2 | 3.8 | 15.8 | 2.3 | 58.7* | 2.6 | 89.0* | / | /
Cc1[nH]c2c(ccc3cccnc32)c1C | -3.3 | 1.1 | -3.3 | -44.6 | -64.4 | -73.2 | / | / | /
CCOC(=O)COc1ccc(S(=O)(=O)N2CCN(c3ccc(F)cc3)CC2)cc1 | -0.1 | 1.9 | -14.4 | 22.4 | 2.5 | 42.6* | / | -0.8 | 0.4
CCOC(=O)c1cc([N+](=O)[O-])cc([N+](=O)[O-])c1Sc1ncnc2nc[nH]c12 | 0.2 | -28.2 | 17.6 | -13.4 | 98.3* | 83.2* | / | 61.0* | 107.1*
CC1=NN(c2ccccc2)C(=O)/C1=C/C=C/c1ccc(N(C)C)cc1 | 10.2 | 2.0 | -14.9 | -4.9 | 4.9 | -89.3 | / | / | /
CC(=O)OC(C)=O | 9.7 | -10.5 | -2.4 | 3.0 | 2.5 | 0.2 | / | / | /
COc1ccc(C(C(=O)NC2CCCCC2)N(C(=O)CCl)c2ccc(Cl)cc2)cc1 (stereo not drawn) | 53.7* | -99.0* | 97.3* | 9.0 | 73.5* | 26.6 | 97.7* | / | /
